Laboratory results as given in PubChem BioAssay (Tox21).
Records with an inconclusive call do not appear. Values without a mark were called inactive. The source made the active and inactive calls. Calls follow the shape of the full dose curve. Non-standard residues stand in square brackets, D forms with d. Residues, ends and D or L forms follow the SMILES beside them. *: point of attachment. Sta = CC(C)C[C@H](N)[C@@H](O)CC(=O)O; Isovaleryl = CC(C)CC(=O)*

biological target: Vitamin D3 receptor (Homo sapiens) (UniProt P11473); assay: qHTS assay to identify small molecule agonists of the vitamin D receptor (VDR) signaling pathway (AID 743222); conditions: HEK293T VDR-UAS-bla, beta-lactamase FRET ratio, 16 h; series mostly up to 63.5 µM
Sequence (P11473 whole entry, looked up): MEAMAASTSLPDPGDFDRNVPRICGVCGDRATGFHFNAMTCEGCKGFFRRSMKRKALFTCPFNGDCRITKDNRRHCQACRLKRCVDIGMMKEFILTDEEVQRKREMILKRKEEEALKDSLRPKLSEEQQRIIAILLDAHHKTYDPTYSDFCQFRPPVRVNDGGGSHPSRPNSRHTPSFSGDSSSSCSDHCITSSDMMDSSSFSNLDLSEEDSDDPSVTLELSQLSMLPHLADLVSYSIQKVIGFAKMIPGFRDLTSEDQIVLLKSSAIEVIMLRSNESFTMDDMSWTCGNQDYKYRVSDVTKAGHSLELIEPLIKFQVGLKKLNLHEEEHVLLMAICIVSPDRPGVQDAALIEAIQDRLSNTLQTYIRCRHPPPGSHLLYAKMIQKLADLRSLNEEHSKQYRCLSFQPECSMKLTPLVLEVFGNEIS
From the text: National Center for Advancing Translational Sciences [NCATS]
NIH Chemical Genomics Center [NCGC]
U.S. Environmental Protection Agency [EPA]
National Institutes of Environmental Health Sciences [NIEHS]
National Toxicology Program [NTP]
U.S. Food and Drug Administration [FDA]
The vitamin D receptor (VDR), a member of nuclear hormone receptor superfamily, plays a critical role in calcium homeostasis and bone metabolism. It is also involved in cell differentiation and growth, and thrombogenicity.
Tox21 Assay Protocol Summary:
VDR-bla cells were dispensed at 2,000 cells/6 uL/well into black wall/clear-bottom 1536-well plates using a Multidrop Combi (Thermo Fisher Scientific, Waltham, MA) dispenser. After the assay plates were incubated at a 37C and 5% CO2 for 4 h, 23 nL of compounds dissolved in DMSO, positive controls or DMSO only was transferred to the assay plate by a Pintool station (Kalypsys, San Diego, CA). The plates were incubated at 37C and 5% CO2 for 16 h. After 1 uL of LiveBLAzerTM B/G FRET substrate was added using a Bioraptr Flying Reagent Dispenser (FRD) workstation (Beckman Coulter, Indianapolis, IN, USA), the plates were incubated at room temperature for 2 h, and fluorescence intensity was measured by an Envision plate reader (PerkinElmer, Shelton, CT).
% is scaled to controls: 0 for no effect and ±100 for the full control effect.

| SMILES | outcome | activation |
| --- | --- | --- |
| CC(C)C[P+](C)(CC(C)C)CC(C)C | inactive |  |
| CCCCC(CC)COC(=O)CC#N (stereo not given) | inactive |  |
| O=Cc1ccccc1S(=O)(=O)O | inactive |  |
| COc1cc(OC)cc(OC)c1 | inactive |  |
| Cc1ccc(NC(N)=O)cc1 | inactive |  |
| CC(C)(C)NCC(O)COc1cccc2c1CCC(=O)N2 (stereo not given) | inactive |  |
| CCCC[O][Al]([O]CCCC)[O]CCCC | inactive |  |
| C=CCON/C(CCC)=C1\C(=O)CC(C)(C)C(C(=O)OC)=C1O | inactive |  |
| CC(=O)c1ccc2ccc3ccccc3c2c1 | inactive |  |
| CC(=O)Oc1ccc(C(C)=O)cc1 | inactive |  |
| CC(=O)OCC(=O)[C@@]1(O)CC[C@H]2[C@@H]3CCC4=CC(=O)C=C[C@]4(C)[C@H]3[C@@H](O)C[C@@]21C | inactive |  |
| CCCCCCCCOCCC#N | inactive |  |
| O=c1[nH]c(=O)c2cn[nH]c2[nH]1 | inactive |  |
| CC/C=C\CCCCCCCCCCOC(C)=O | inactive |  |
| O=C(O)P(=O)(O)O | inactive |  |
| CC(CN1CC(=O)NC(=O)C1)N1CC(=O)NC(=O)C1 (stereo not given) | inactive |  |
| CC(C)CC(=O)N[C@H](C(=O)N[C@H](C(=O)N[C@@H](CC(C)C)[C@@H](O)CC(=O)N[C@@H](C)C(=O)N[C@@H](CC(C)C)[C@@H](O)CC(=O)O)C(C)C)C(C)C (Isovaleryl-VV[Sta]A[Sta]-OH) | inactive |  |
| Cc1ccc2ccccc2n1 | inactive |  |
| CN1C(CCl)Nc2cc(Cl)c(S(N)(=O)=O)cc2S1(=O)=O (stereo not given) | inactive |  |
| CCCOc1ccc(C(=O)OCCN(CC)CC)cc1N | inactive |  |

| SMILES | outcome | activation |
| --- | --- | --- |
| CCc1ncc(C)[nH]1 | inactive |  |
| CN(C)CCc1c[nH]c2ccc(CS(=O)(=O)N3CCCC3)cc12 | inactive |  |
| COC(=O)C(c1ccccc1Cl)N1CCc2sccc2C1 (stereo not given) | inactive |  |
| Nc1ccc(C(=O)NCC(=O)O)cc1 | inactive |  |
| O=S(=O)(O)CC(O)CCl (stereo not given) | inactive |  |
| O=c1c(O)c(O)c1=O | inactive |  |
| COC(=O)c1cc(Cl)c(NC(C)=O)cc1OC | inactive |  |
| C/C=C(\C)C(=O)OC/C=C(\C)CCC=C(C)C | inactive |  |
| C=CC(=O)OCC[N+](C)(C)C | inactive |  |
| O=C1CCCc2c(O)cccc21 | inactive |  |
| CC(=O)O[C@@H]1CC2C3CCc4cc(OC(=O)c5ccccc5)ccc4C3CCC2(C)[C@H]1OC(C)=O (stereo not given in full) | inactive |  |
| COC(C)(C)CC(C)=O | inactive |  |
| CCCCS | inactive |  |
| Clc1cc(Cl)c(Cl)c(Cl)c1Cl | inactive |  |
| C[C@@H]1NC(=O)[C@@H](N)CNC(=O)[C@H](C2CCNC(N)=N2)NC(=O)/C(=C/NC(N)=O)NC(=O)[C@H](CNC(=O)C[C@@H](N)CCCN)NC1=O (stereo not given in full) |  | 3.13% [at 0.554 µM] |
| COc1cc(S(N)(=O)=O)cc(C(=O)O)c1OC | inactive |  |
| C[C@H]1COc2c(C3(N)CC3)c(F)cc3c(=O)c(C(=O)O)cn1c23 | inactive |  |
| Cc1ccccc1C#N | inactive |  |
| Cc1nnc(C(=O)NC(C)(C)c2nc(C(=O)NCc3ccc(F)cc3)c(O)c(=O)n2C)o1 | inactive |  |
| CCCCc1ccc(Cl)cc1 | inactive |  |
